# AmpC inh detg = inhibitors of E. coli AmpC beta-lactamase with detergent | actives 0.041% (n = 370,000) | Potency, µM (highest dose often 114 µM), for the others: at the highest dose activity change, negative = inhibition, actives largely listed as inhibitors | AID 485294 | AmpC hydrolysis of nitrocefin, absorbance 480 nm, 0.01% Triton;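 further: 0% = no-compound wells and -100% = no-enzyme wells; nearly all actives have a fitted effect of over 25% in size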
# Target sequence (P00811 whole entry, looked up): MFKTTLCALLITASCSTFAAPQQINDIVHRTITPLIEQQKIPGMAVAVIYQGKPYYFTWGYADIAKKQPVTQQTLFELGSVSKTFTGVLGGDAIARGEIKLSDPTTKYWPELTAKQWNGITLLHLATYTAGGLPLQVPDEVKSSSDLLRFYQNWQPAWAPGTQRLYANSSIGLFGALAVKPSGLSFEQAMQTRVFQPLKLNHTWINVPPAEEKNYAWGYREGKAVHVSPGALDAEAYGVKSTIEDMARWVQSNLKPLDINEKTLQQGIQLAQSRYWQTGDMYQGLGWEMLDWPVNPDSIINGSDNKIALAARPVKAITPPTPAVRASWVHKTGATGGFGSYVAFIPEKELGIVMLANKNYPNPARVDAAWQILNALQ
#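 AmpC (5.3 nM in the dispensed reagent) in 20 mM phosphate pH 7.0 with 0.01% (detergent screen) or 0.0001% Triton X-100 was preincubated with compounds for 15 min at room temperature. Nitrocefin was then added from an 800 uM solution, and hydrolysis was followed at 480 nm.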
# AmpC no deterg = inhibitors of E. coli AmpC beta-lactamase without detergent | P00811 | AmpC nitrocefin hydrolysis, absorbance 480 nm, 0.0001% Triton | Potency, µM (titrated, usually from 57.1 µM), without a hit: at the highest dose activity change, negative = inhibition, most hits filed as inhibitors | actives 0.52% (n = 330,000) | AID 485341;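 further: plate controls were no compound for no effect and no enzyme for full effect; nearly all actives have a fitted effect of over 20% in size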
#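 20 mM phosphate pH 7.0 + 0.01% (detergent screen) or 0.0001% Triton X-100; 5.3 nM AmpC reagent; cpd preinc 15 min RT; nitrocefin (800 uM stock) to start; A480 q20 s × 4 min; Activity was normalised to no-enzyme and no-compound control wells.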
# MARV entry inh = Marburg virus entry inhibition; Marburg virus pseudotyped entry inhibition, cell reporter; Potency, µM (top dose mostly 37.8 µM), for inactives: at the top dose activity change, negative = inhibition, actives largely listed as inhibitors; actives 1.8% (n = 300,000); AID 540276; calls by dose curve; tested in HEK293 cells
# LASV entry inh = blocks Lassa virus binding to or entry into cells; Lassa virus pseudotype entry inhibition, cell reporter; AID 540256; Potency, µM (doses to about 37.9 µM), for inactives: at the top dose activity change, negative = inhibition, actives largely listed as inhibitors; actives 1.2% (n = 300,000); calls by dose curve; tested in HEK293 cells; further: nearly all actives have a fitted effect of over 50% in size
# AMA1-RON2 inh = inhibitors of Plasmodium falciparum AMA1-RON2 interaction; actives 0.2% (n = 360,000); AlphaScreen AMA1-biotinylated RON2 peptide binding; AID 720542; Potency, µM (top dose mostly 58.2 µM), for the others: at the top dose activity change, negative = inhibition, hits mostly inhibitors;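 further: 0% = vehicle wells and -100% = peptide control; nearly all actives have a fitted effect of over 45% in size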
#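 AMA1 (3D7) with his tag at 25 nM final met compounds first, then biotinylated RON2 peptide at 25 nM; detection used donor plus acceptor beads, 10 µg/mL apiece, read by AlphaScreen after 30 min at room temperature.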
# Numbers without * were called inactive; ? = inconclusive; / = no result shown; [ ] = dose if it differs, or a comment. Rows were chosen to be rich in hits. Some 2.3% of all compounds tested hit in one or more screens of this group. Unless noted, the call rests on the fitted dose curve; in most records, active means well fitted curve in the direction sought with a large enough effect; inconclusive means small, poorly fitted or top-dose-only effect, or another doubt; inactive means no such curve, though single readings can be large; an effect the other way counts as inactive or inconclusive. Unless noted, on the % scale 0 is the no-effect control and ±100 the full control effect; potency means the concentration at half of the fitted maximal effect.
SMILES,AmpC inh detg,AmpC no deterg,MARV entry inh,LASV entry inh,AMA1-RON2 inh
COc1cccc(N2CCN(c3ncnc4c3[nH]c3ccccc34)CC2C)c1 (configuration not stated),0.2%,-14.2%,/,/,/
CCCn1c2ccccc2c2nnc(SC(CC)C(=O)Nc3cc(C)on3)nc21 (configuration not stated),0.4%,-25.3%,12.6µM*,?,-1.9%
Cc1cc(C)cc(-n2c(SCC(=O)NC3CCCCC3)nc3c([nH]c4ccccc43)c2=O)c1,4.4%,/,/,-20.6%[46.1 µM],/
Cc1cc(C(=O)O)ccc1-c1ccc(/C=C2\SC(=O)N(CC(=O)Nc3ccc4c(c3)OCO4)C2=O)o1,-12.6%,-46.1%,/,/,/
CC12C=C(C=Cc3ccccc3)C(C)(C1)C(c1ccccc1)CC2=O (configuration not stated),/,/,-4.1%[14.2 µM],/,/
CCN1C(=NCCc2cccnc2)NC(CCc2ccccc2)C(C(=O)OC)=C1C (configuration not stated),/,/,38.2%[14.2 µM],/,/
COc1ccc(/C=N/n2c(SC)nnc(C(C)(C)C)c2=O)cc1,-8.4%,-7.8%,-3.1%,?,-0.2%
O=C1/C(=C/c2ccncc2)SC(=S)N1Cc1ccccc1,-4.6%,-0.6%,11.2µM*,-25.7%,?
Cc1cccc(OCC(=O)Nc2c(C(=O)N3CCN(c4ccccc4F)CC3)oc3ccccc23)c1,-6.3%,/,10µM*,?,/
CCNC(=O)NC(=O)COC(=O)c1ccccc1SCC(=O)NC(=O)NCC,-5.7%,-4.6%,14.1µM*,?,-2.0%
Cc1cccc(C)c1Nc1nnc(SCC(=O)c2ccc(Br)s2)s1,-9.7%,-23.0%,?,?,-3.1%
COc1ccc(S(=O)(=O)Nc2cc(C(C)C)c(O)cc2C)cc1,-14.3%,-31.5%,-15.0%,15.3%,-0.8%
O=C(CCc1ccccc1)NCC(=O)N/N=C/c1ccc2c(c1)OCO2,0.0%,-6.4%,?,1.6%,2.7%
COc1ccc2[nH]cc(CCn3ccc(O)c(C/C=C/c4ccccc4)c3=O)c2c1,0.0%,15.8µM*,?,?,?
N#CC1=C(S)N(c2ccccc2)C(c2ccc(-c3ccc(Cl)c(Cl)c3)o2)NC1=O (configuration not stated),4.8%,10µM*,/,/,23.3%
COc1cccc(CC2(CO)CCCN(Cc3cn(C)c4ccccc34)C2)c1 (configuration not stated),5.9%,11.9%,/,/,-2.1%
COc1ccc(S(=O)(=O)N2CCN(CCCOc3ccc(F)cc3)CC2)cc1OC,1.0%,150.4%,10µM*,?,10.0%
C[C@@H]1COc2cc(Br)ccc2S(=O)(=O)N1,/,/,/,0.6%[46.1 µM],/
COc1ccc(CNC(=O)Cn2c(SCC(=O)Nc3ccc(C)c(C)c3)nc3ccccc32)cc1,0.0%,/,/,?,/
C=CCc1cccc(/C=N/NC(=O)C(C)Nc2cccc(C)c2)c1O (configuration not stated),-0.8%,-6.9%,?,11.2µM*,63.5%
O=C(CSc1nc(=O)n(Cc2ccccn2)c2c1CCC2)Nc1ccccc1,-1.2%,/,/,6.7%[46.1 µM],/
COc1cc2c(cc1OC)-c1cc(NC3CCCCCCC3)nc(=O)n1CC2,?,0.4%,?,14.1µM*,0.0%
CCCC1=Nc2cc(C(=O)NCCOC)ccc2Sc2ccccc21,-10.7%,/,?,?,/
CC1(C)OC(=O)C=C[C@]2(C)[C@H]3CC[C@@]4(C)[C@H](c5ccoc5)OC(=O)[C@H]5O[C@]54[C@]3(C)C(=O)C[C@@H]12,6.3%,87.9%,/,/,-1.1%
CCn1cc(C(=O)NCc2ccc(Cl)cc2)c(=O)c2cc(S(=O)(=O)N(C)C3CCCCC3)ccc21,-5.8%,/,2.82µM*,?,/
COc1ccc(NC(=O)NNC(=O)c2cc3ccccc3cc2O)cc1,0.9%,?,/,/,61.7%
O=C(N/N=C1\C[C@@H](O)[C@@H](O)[C@@H]2[C@@H]3C(=O)N(C[C@@H]4CCCO4)C(=O)[C@@H]3CC[C@@H]12)OCc1ccccc1,/,/,-4.7%[14.2 µM],/,/

# Source: PubChem
